{"source": "PubChem BioAssay (EPA / NIEHS)", "note": "Values joined by “and” are separate entries in the source; they are usually repeats but may differ in a detail not shown here. Equal values may be shown once. Where a structure was tested more than once in an assay, its records may differ in their call. Active and inactive are the calls of the source. How the source made its calls: active means hit-call score of the fitted dose curve at least 0.9, where 1 is the maximum; inactive means score below 0.9."}
{"read-out": "Interleukin-8 (IL8), CXCL8 (gene 3576)", "experiment": "BSK_hDFCGF_IL8: BioMAP Diversity Plus: hDFCGF Assay for Interleukin-8 (IL8) Biomarker Activity (AID 2283058)", "conditions": "primary human foreskin fibroblasts; actives raise or lower the signal", "outline": "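Cells used are human skin primary fibroblasts. Chemical is added, cultures run 24 h, then IL-8 is quantified by ELISA, and gain or loss versus DMSO control is fitted in both directions.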"}
{"smiles": "O=C(O)C(F)(F)C(F)(F)C(F)(F)C(F)(F)C(F)(F)C(F)(F)C(F)(F)F", "outcome": "inactive"}
{"smiles": "CNC(=O)/C=C(\\C)OP(=O)(OC)OC", "outcome": "inactive"}
{"smiles": "CC1(c2ccc(Oc3ccccc3)cc2)OC(=O)N(Nc2ccccc2)C1=O", "note": "(configuration not stated)", "outcome": "inactive"}
{"smiles": "O=C(Nc1ccccc1)Nc1cnns1", "outcome": "inactive"}
{"smiles": "COP(=S)(OC)Oc1ccc([N+](=O)[O-])cc1", "outcome": "inactive"}
{"smiles": "CNC(=O)Oc1cccc(N=CN(C)C)c1", "outcome": "inactive"}
{"smiles": "CCCN(CCOc1c(Cl)cc(Cl)cc1Cl)C(=O)n1ccnc1", "outcome": "inactive"}
{"smiles": "COC(=O)c1ccccc1S(=O)(=O)NC(=O)Nc1nc(C)nc(OC)n1", "outcome": "inactive"}
{"smiles": "Cc1cc(C)nc(NC(=O)NS(=O)(=O)c2ccccc2C(=O)OC2COC2)n1", "outcome": "inactive"}
{"smiles": "CCC(C)(C)C(=O)OC1=C(c2ccc(Cl)cc2Cl)C(=O)OC12CCCCC2", "AC50": "11 µM (active)"}
{"smiles": "CNC(=O)Oc1ccccc1OC(C)C", "outcome": "inactive"}
{"smiles": "Clc1ccccc1-c1nnc(-c2ccccc2Cl)nn1", "outcome": "inactive"}
{"smiles": "O=C1c2ccccc2C(=O)N1SC(Cl)(Cl)Cl", "outcome": "inactive"}
{"smiles": "Cc1[nH]c(=O)n(C(C)(C)C)c(=O)c1Cl", "outcome": "inactive"}
{"smiles": "C[C@H]1[C@H](c2ccc(Cl)cc2)SC(=O)N1C(=O)NC1CCCCC1", "outcome": "inactive"}
{"smiles": "COC(=O)c1ccccc1S(=O)(=O)NC(=O)N(C)c1nc(C)nc(OC)n1", "outcome": "inactive"}
{"smiles": "CCc1ccc(C(=O)NN(C(=O)c2cc(C)cc(C)c2)C(C)(C)C)cc1", "outcome": "inactive"}
{"smiles": "CC[C@H](C)[C@H]1O[C@]2(C=C[C@@H]1C)C[C@@H]1C[C@@H](C/C=C(\\C)[C@@H](O[C@H]3C[C@H](OC)[C@@H](O[C@H]4C[C@H](OC)[C@@H](O)[C@H](C)O4)[C@H](C)O3)[C@@H](C)/C=C/C=C3\\CO[C@@H]4[C@H](O)C(C)=C[C@@H](C(=O)O1)[C@]34O)O2", "note": "(tested in a mixture with another compound)", "AC50": "9.73 µM (active)"}
{"smiles": "O=S(=O)(O)C(F)(F)C(F)(F)C(F)(F)C(F)(F)C(F)(F)C(F)(F)C(F)(F)C(F)(F)F", "outcome": "inactive"}
{"smiles": "Oc1ccc(Cl)cc1Cc1ccccc1", "AC50": "31.3 µM (active) [middle of 7 runs]"}
{"smiles": "COP(=S)(OC)Oc1ccc(SC)c(C)c1", "outcome": "inactive"}
{"smiles": "COC(=O)c1ccccc1CS(=O)(=O)NC(=O)Nc1nc(OC)cc(OC)n1", "outcome": "inactive"}
{"smiles": "Oc1cc(Cl)ccc1Oc1ccc(Cl)cc1Cl", "AC50": "30 µM (active) [middle of 4 runs]"}
{"smiles": "OCCOc1ccccc1", "outcome": "inactive"}
{"smiles": "ClC1C(Cl)C(Cl)C(Cl)C(Cl)C1Cl", "note": "(configuration not stated)", "outcome": "inactive"}
{"smiles": "CC(C)N(C(=O)COc1nnc(C(F)(F)F)s1)c1ccc(F)cc1", "outcome": "inactive"}
{"read-out": "not listed separately", "experiment": "BSK_hDFCGF_Proliferation: Cell Proliferation Assessment in the BioMAP Diversity Plus: hDFCGF Assay (AID 2283059);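 further: curves fitted for both rise and fall of signal versus DMSO baseline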", "conditions": "primary human foreskin fibroblasts", "outline": "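Primary human foreskin fibroblasts, sub-confluent; […]; 10% TCA fix, 0.1% SRB stain, A560 total protein. Gain/loss fitted bidirectionally vs DMSO control.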"}
{"smiles": "CC1(c2ccc(Oc3ccccc3)cc2)OC(=O)N(Nc2ccccc2)C1=O", "note": "(configuration not stated)", "outcome": "inactive"}
{"smiles": "O=C(Nc1ccccc1)Nc1cnns1", "outcome": "inactive"}
{"smiles": "COP(=S)(OC)Oc1ccc([N+](=O)[O-])cc1", "outcome": "inactive"}
{"smiles": "CNC(=O)Oc1cccc(N=CN(C)C)c1", "AC50": "24.2 µM (active)"}
{"smiles": "CCCN(CCOc1c(Cl)cc(Cl)cc1Cl)C(=O)n1ccnc1", "AC50": "21 µM (active)"}
{"smiles": "COC(=O)c1ccccc1S(=O)(=O)NC(=O)Nc1nc(C)nc(OC)n1", "outcome": "inactive"}
{"smiles": "Cc1cc(C)nc(NC(=O)NS(=O)(=O)c2ccccc2C(=O)OC2COC2)n1", "outcome": "inactive"}
{"smiles": "CNC(=O)Oc1ccccc1OC(C)C", "outcome": "inactive"}
{"smiles": "Clc1ccccc1-c1nnc(-c2ccccc2Cl)nn1", "outcome": "inactive"}
{"smiles": "O=C1c2ccccc2C(=O)N1SC(Cl)(Cl)Cl", "AC50": "29.7 µM (active)"}
{"smiles": "Cc1[nH]c(=O)n(C(C)(C)C)c(=O)c1Cl", "outcome": "inactive"}
{"smiles": "CC[C@H](C)[C@H]1O[C@]2(C=C[C@@H]1C)C[C@@H]1C[C@@H](C/C=C(\\C)[C@@H](O[C@H]3C[C@H](OC)[C@@H](O[C@H]4C[C@H](OC)[C@@H](O)[C@H](C)O4)[C@H](C)O3)[C@@H](C)/C=C/C=C3\\CO[C@@H]4[C@H](O)C(C)=C[C@@H](C(=O)O1)[C@]34O)O2", "note": "(tested in a mixture with another compound)", "AC50": "5.3 µM (active)"}
{"smiles": "COP(=S)(OC)Oc1ccc(SC)c(C)c1", "outcome": "inactive"}
{"smiles": "Oc1cc(Cl)ccc1Oc1ccc(Cl)cc1Cl", "AC50": "4.61 µM (active) [middle of 4 runs]"}
{"read-out": "Macrophage colony-stimulating factor (MCSF), CSF1 (gene 1435)", "experiment": "BSK_hDFCGF_MCSF: BioMAP Diversity Plus: hDFCGF Assay for Macrophage colony-stimulating factor (MCSF) Biomarker Activity (AID 2283060)", "conditions": "primary human foreskin fibroblasts; actives raise or lower the signal", "outline": "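Primary human foreskin fibroblasts dosed with chemical; 24 h later, M-CSF quantified by ELISA; curves fitted in both directions vs DMSO negative control.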"}
{"smiles": "O=C(O)C(F)(F)C(F)(F)C(F)(F)C(F)(F)C(F)(F)C(F)(F)C(F)(F)F", "outcome": "inactive"}
{"smiles": "CNC(=O)/C=C(\\C)OP(=O)(OC)OC", "outcome": "inactive"}
{"smiles": "CC1(c2ccc(Oc3ccccc3)cc2)OC(=O)N(Nc2ccccc2)C1=O", "note": "(configuration not stated)", "outcome": "inactive"}
{"smiles": "O=C(Nc1ccccc1)Nc1cnns1", "outcome": "inactive"}
{"smiles": "COP(=S)(OC)Oc1ccc([N+](=O)[O-])cc1", "AC50": "11.1 µM (active)"}
{"smiles": "CNC(=O)Oc1cccc(N=CN(C)C)c1", "AC50": "15.9 µM (active)"}
{"smiles": "CCCN(CCOc1c(Cl)cc(Cl)cc1Cl)C(=O)n1ccnc1", "AC50": "23.8 µM (active)"}
{"smiles": "COC(=O)c1ccccc1S(=O)(=O)NC(=O)Nc1nc(C)nc(OC)n1", "outcome": "inactive"}
{"smiles": "Cc1cc(C)nc(NC(=O)NS(=O)(=O)c2ccccc2C(=O)OC2COC2)n1", "outcome": "inactive"}
{"smiles": "CCC(C)(C)C(=O)OC1=C(c2ccc(Cl)cc2Cl)C(=O)OC12CCCCC2", "AC50": "5.55 µM (active)"}
{"smiles": "CNC(=O)Oc1ccccc1OC(C)C", "outcome": "inactive"}
{"smiles": "Clc1ccccc1-c1nnc(-c2ccccc2Cl)nn1", "outcome": "inactive"}
{"smiles": "O=C1c2ccccc2C(=O)N1SC(Cl)(Cl)Cl", "AC50": "26 µM (active)"}
{"smiles": "Cc1[nH]c(=O)n(C(C)(C)C)c(=O)c1Cl", "outcome": "inactive"}
{"smiles": "C[C@H]1[C@H](c2ccc(Cl)cc2)SC(=O)N1C(=O)NC1CCCCC1", "AC50": "9.15 µM (active)"}
{"smiles": "COC(=O)c1ccccc1S(=O)(=O)NC(=O)N(C)c1nc(C)nc(OC)n1", "outcome": "inactive"}
{"smiles": "CCc1ccc(C(=O)NN(C(=O)c2cc(C)cc(C)c2)C(C)(C)C)cc1", "outcome": "inactive"}
{"smiles": "CC[C@H](C)[C@H]1O[C@]2(C=C[C@@H]1C)C[C@@H]1C[C@@H](C/C=C(\\C)[C@@H](O[C@H]3C[C@H](OC)[C@@H](O[C@H]4C[C@H](OC)[C@@H](O)[C@H](C)O4)[C@H](C)O3)[C@@H](C)/C=C/C=C3\\CO[C@@H]4[C@H](O)C(C)=C[C@@H](C(=O)O1)[C@]34O)O2", "note": "(tested in a mixture with another compound)", "AC50": "8.11 µM (active)"}
{"smiles": "O=S(=O)(O)C(F)(F)C(F)(F)C(F)(F)C(F)(F)C(F)(F)C(F)(F)C(F)(F)C(F)(F)F", "AC50": "48.1 µM (active) and 48.4 µM (active)", "outcome": "inactive"}
{"smiles": "Oc1ccc(Cl)cc1Cc1ccccc1", "AC50": "14.7 µM (active) [middle of 7 runs]"}
{"smiles": "COP(=S)(OC)Oc1ccc(SC)c(C)c1", "outcome": "inactive"}
{"smiles": "COC(=O)c1ccccc1CS(=O)(=O)NC(=O)Nc1nc(OC)cc(OC)n1", "outcome": "inactive"}
{"smiles": "Oc1cc(Cl)ccc1Oc1ccc(Cl)cc1Cl", "AC50": "10.7 µM (active) [middle of 4 runs]"}
{"smiles": "OCCOc1ccccc1", "outcome": "inactive"}
{"smiles": "ClC1C(Cl)C(Cl)C(Cl)C(Cl)C1Cl", "note": "(configuration not stated)", "outcome": "inactive"}
{"smiles": "CC(C)N(C(=O)COc1nnc(C(F)(F)F)s1)c1ccc(F)cc1", "AC50": "28.9 µM (active)"}
